# Assay results: PubChem BioAssay (NCATS)
# Inconclusive results are not listed. Calls of active or inactive are those of the source. Calls come from the whole dose curve; as a rule, active = well fitted curve in the direction sought with a large enough effect; inconclusive = small, poorly fitted or top-dose-only effect, or another doubt; inactive = no such curve, though single readings can be large; an effect the other way counts as inactive or inconclusive.
# System: not listed separately
# Assay: qHTS of pediatric cancer cell lines to identify multiple opportunities for drug repurposing: Confirmatory screen for SK-N-SH cells (AID 1347129);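 note: cells exposed to compound for 48 h before viability read; nearly all actives have a fitted effect of over 60% in size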;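 for activity change, negative = cytotoxic: plate controls were DMSO for no effect and bortezomib control for full effect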
# Settings: SK-N-SH neuroblastoma cell viability; series mostly up to 46.1 µM; activity change, negative = cytotoxic: at the top concentration
# Outline: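 Cells (500-1,000/well) rested 5 h, then received compounds for 48 h; metabolically active cells were measured by CellTiter-Glo luminescence. Final concentrations spanned up to 46 µM (MIPE, 11-point) or 0.59 nM-46 µM (NPC, 8-point) in primary screens, 11-point in follow-ups.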
# Potency is the fitted concentration of half-maximal effect.
SMILES,"activity change, negative = cytotoxic",Potency
O=NN(CCCl)C(=O)NCCCl,6.53% (inactive),–
COc1cccc2cc(-c3nc(C4CCC(C(=O)O)CC4)n4ncnc(N)c34)[nH]c12 (stereo not given),–,10.5 µM (active)
Nc1nc2c(ncn2COCCO)c(=O)[nH]1,-3.1% (inactive),–
CCN(CC)CCCC(C)Nc1ccnc2cc(Cl)ccc12 (stereo not given),-5.13% (inactive),–
CCCS(=O)(=O)Nc1ccc(F)c(C(=O)c2c[nH]c3ncc(-c4ccc(Cl)cc4)cc23)c1F,-1.14% (inactive),–
COc1cc2nccc(Oc3ccc(NC(=O)NC4CC4)c(Cl)c3)c2cc1C(N)=O,-14.2% (inactive),–
NCCCC(N)(C(=O)O)C(F)F (stereo not given),4.19% (inactive),–
CCC(C)n1ncn(-c2ccc(N3CCN(c4ccc(OC[C@H]5CO[C@](Cn6cncn6)(c6ccc(Cl)cc6Cl)O5)cc4)CC3)cc2)c1=O (stereo not given in full),–,14.8 µM (active)
CN1CCN(CCCN2c3ccccc3Sc3ccc(C(F)(F)F)cc32)CC1,–,16.6 µM (active)
COc1ccc(-c2oc3cc(OC)ccc3c2C(=O)c2ccc(C#N)cc2)cc1,8.22% (inactive),–
Nc1nc2ccc(OC(F)(F)F)cc2s1,10.1% (inactive),–
Cc1c(CN2CCN(C(=O)C(C)C)CC2)sc2c(N3CCOCC3)nc(-c3cnc(N)nc3)nc12,–,1.05 µM (active)
COc1ccc(-c2ccc3c(N4CCOCC4)nc(N4C[C@@H](C)O[C@@H](C)C4)nc3n2)cc1CO,–,8.33 µM (active)
Oc1cccc(-c2nc(N3CCOCC3)c3oc4ncccc4c3n2)c1,–,4.18 µM (active)
COc1ccc(-c2ccc3c(N4CCOC[C@H]4C)nc(N4CCOC[C@H]4C)nc3n2)cc1CO,–,0.526 µM (active)
CO[C@@H]1[C@H](N(C)C(=O)c2ccccc2)C[C@H]2O[C@]1(C)n1c3ccccc3c3c4c(c5c6ccccc6n2c5c31)C(=O)NC4,8.48% (inactive),–
Cc1c(C)c2c(c(C)c1O)CCC(C)(COc1ccc(CC3SC(=O)NC3=O)cc1)O2 (stereo not given),10.9% (inactive),–
C#Cc1cccc(Nc2ncnc3cc(OCCOC)c(OCCOC)cc23)c1,-12.3% (inactive),–
NC(N)=NC(=O)c1nc(Cl)c(N)nc1N,-1.98% (inactive),–
Cc1cn[nH]c1,8.25% (inactive),–
Cc1oncc1C(=O)Nc1ccc(C(F)(F)F)cc1,-4.73% (inactive),–
NC(=O)c1ccc(I)c([N+](=O)[O-])c1,–,55.4 µM (active)
Nc1nc2[nH]cc(CCc3ccc(C(=O)N[C@@H](CCC(=O)O)C(=O)O)cc3)c2c(=O)[nH]1,-2.1% (inactive),–
C[C@]1(c2nc3c(C(N)=O)cccc3[nH]2)CCCN1,3.83% (inactive),–
O=C(c1cc(Cc2n[nH]c(=O)c3ccccc23)ccc1F)N1CCN(C(=O)C2CC2)CC1,–,14.8 µM (active)

# Target: Furin (Homo sapiens) (UniProt P09958)
# Assay: Furin counterscreen qHTS for Zika virus inhibitors (AID 1347149); note: nearly all actives have a fitted effect of over 70% in size;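 for activity change, negative = inhibition: purified recombinant full-length human furin enzyme at 5 nM; fluorescence gain from furin cutting a BOC-RVRR-AMC peptide substrate over 15 min; top concentration of the series differs between compounds; plate controls were no-inhibitor control for no effect and no-enzyme control for full effect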
# Settings: furin enzymatic counterscreen, fluorogenic substrate; series mostly up to 57.5 µM; activity change, negative = inhibition: at the top concentration
# Outline: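 Fluorogenic cleavage of BOC-RVRR-AMC (2 microM final, Km ~15 µM) was monitored (ex 340, em 450 nm) at 37C after 15 min RT preincubation of 5 nM furin with compounds in HEPES pH 7.0 buffer with CaCl2 and Triton X-100. Percent inhibition was fitted to a 4-parameter Hill curve.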
# Furin (Homo sapiens), sequence (P09958 whole entry, looked up): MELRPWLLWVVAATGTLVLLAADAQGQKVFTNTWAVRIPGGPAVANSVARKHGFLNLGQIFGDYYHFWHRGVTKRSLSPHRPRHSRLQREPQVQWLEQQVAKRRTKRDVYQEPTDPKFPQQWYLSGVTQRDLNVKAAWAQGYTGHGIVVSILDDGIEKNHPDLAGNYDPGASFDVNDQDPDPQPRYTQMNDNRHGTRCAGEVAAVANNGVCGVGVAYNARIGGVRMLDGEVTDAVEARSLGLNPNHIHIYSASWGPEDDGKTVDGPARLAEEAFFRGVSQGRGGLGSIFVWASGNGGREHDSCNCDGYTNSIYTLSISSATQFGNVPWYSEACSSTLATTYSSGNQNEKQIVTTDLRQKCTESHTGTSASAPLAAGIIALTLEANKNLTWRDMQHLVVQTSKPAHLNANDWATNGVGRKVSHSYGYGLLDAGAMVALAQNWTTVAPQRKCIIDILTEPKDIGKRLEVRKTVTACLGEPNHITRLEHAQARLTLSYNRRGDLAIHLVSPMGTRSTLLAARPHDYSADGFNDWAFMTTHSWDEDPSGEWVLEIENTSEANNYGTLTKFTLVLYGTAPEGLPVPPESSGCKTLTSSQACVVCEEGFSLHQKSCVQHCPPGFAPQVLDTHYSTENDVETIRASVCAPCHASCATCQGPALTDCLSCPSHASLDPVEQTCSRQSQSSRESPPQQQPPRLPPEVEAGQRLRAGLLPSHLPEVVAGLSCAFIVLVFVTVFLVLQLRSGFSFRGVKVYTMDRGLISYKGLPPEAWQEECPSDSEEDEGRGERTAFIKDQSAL
SMILES,"activity change, negative = inhibition",Potency
CCN(CC)CCCC(C)Nc1ccnc2cc(Cl)ccc12 (stereo not given),9.48% (inactive),–
COCC(=O)NCC=Cc1ccc2ncnc(Nc3ccc(Oc4ccc(C)nc4)c(C)c3)c2c1,–,30.3 µM (active)
COc1ccc(-c2ccc3c(N4CCOCC4)nc(N4C[C@@H](C)O[C@@H](C)C4)nc3n2)cc1CO,–,24.1 µM (active)

# System: Zika virus NS2B-NS3 protease (unlinked)
# Assay: Optimization of GU AMC qHTS for Zika virus inhibitors: Unlinked NS2B-NS3 protease assay (AID 1347151); note: nearly all actives have a fitted effect of over 80% in size;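 for activity change, negative = inhibition: 0% = no-inhibitor control and -100% = no-enzyme control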
# Settings: recombinant ZIKV NS2B-NS3 protease, fluorogenic AMC substrate; series mostly up to 52.5 µM; activity change, negative = inhibition: at the top concentration
# Outline: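 Fluorescence gain (340/450 nm) over 15 min at room temperature, ~20% conversion, gave percent inhibition fitted to a 4-parameter Hill equation; enzyme was unlinked NS2B-NS3 (25 nM final), pH 8.0 Tris buffer.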
SMILES,"activity change, negative = inhibition",Potency
O=NN(CCCl)C(=O)NCCCl,8.82% (inactive),–
Nc1nc2c(ncn2COCCO)c(=O)[nH]1,-0.12% (inactive),–
CCN(CC)CCCC(C)Nc1ccnc2cc(Cl)ccc12 (stereo not given),–,15 µM (active)
NCCCC(N)(C(=O)O)C(F)F (stereo not given),-0.854% (inactive),–
CN1CCN(CCCN2c3ccccc3Sc3ccc(C(F)(F)F)cc32)CC1,7.56% (inactive),–
Nc1nc2ccc(OC(F)(F)F)cc2s1,-1.08% (inactive),–
NC(N)=NC(=O)c1nc(Cl)c(N)nc1N,–,23.8 µM (active)
Cc1cn[nH]c1,-1.25% (inactive),–
Cc1oncc1C(=O)Nc1ccc(C(F)(F)F)cc1,1.17% (inactive),–

# System: Zika virus NS2B-NS3 protease (linked construct)
# Assay: Confirmatory screen NINDS AMC qHTS for Zika virus inhibitors (AID 1347152); note: nearly all actives have a fitted effect of over 70% in size;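 for activity change, negative = inhibition: top concentration of the series differs between compounds; 0% = no-inhibitor control and -100% = no-enzyme control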
# Settings: Purified linked NS2B-NS3, AMC substrate fluorescence; series mostly up to 56.6 µM; activity change, negative = inhibition: at the top concentration
# Outline: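 IC50s from 4-parameter Hill fits of percent inhibition, based on AMC fluorescence gain (340/450 nm) over 15 min with 10 microM Bz-Nle-KRR-AMC. Enzyme: 1 nM linked NS2B-NS3 in Tris-HCl pH 8.0; 15-min compound preincubation.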
SMILES,"activity change, negative = inhibition",Potency
CCN(CC)CCCC(C)Nc1ccnc2cc(Cl)ccc12 (stereo not given),5.36% (inactive),–
CN1CCN(CCCN2c3ccccc3Sc3ccc(C(F)(F)F)cc32)CC1,17.2% (inactive),–
COc1ccc(-c2ccc3c(N4CCOCC4)nc(N4C[C@@H](C)O[C@@H](C)C4)nc3n2)cc1CO,–,27.1 µM (active)
